# ± gives the standard deviation of the averaged measurements. The full data set covers some 5,400 targets. This sample favours those with the largest changes.
# Columns and labels:
# Assay in all cases: NP40-soluble protein abundance relative to vehicle (solubility fold change) (ratio); higher = more soluble protein in presence of GTP
# ARHGAP1 = molecular target: T1, ARHGAP1 (UniProt Q07960)
# T1 sequence (whole entry): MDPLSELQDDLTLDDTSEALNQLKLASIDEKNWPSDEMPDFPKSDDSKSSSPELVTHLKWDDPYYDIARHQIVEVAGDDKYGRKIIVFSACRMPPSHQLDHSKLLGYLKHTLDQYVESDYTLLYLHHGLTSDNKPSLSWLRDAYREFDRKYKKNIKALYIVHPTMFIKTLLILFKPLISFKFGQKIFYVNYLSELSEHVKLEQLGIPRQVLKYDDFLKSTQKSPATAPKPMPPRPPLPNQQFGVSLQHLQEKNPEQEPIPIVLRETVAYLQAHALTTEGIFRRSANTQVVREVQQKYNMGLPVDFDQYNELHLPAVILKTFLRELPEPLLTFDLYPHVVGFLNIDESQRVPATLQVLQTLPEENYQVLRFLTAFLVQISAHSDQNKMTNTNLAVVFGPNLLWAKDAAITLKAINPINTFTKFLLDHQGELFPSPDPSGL
# In short: (§1)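 Data come from three independent experiments in which Dounce-homogenised Jurkat crude lysate was treated at eight concentrations from 0.1 to 10 mM. Treatment ran 10 min at room temperature and then 3 min at 37 °C, after which 0.8% NP40 and benzonase were added for 60 min at 4 °C before ultracentrifugation. The supernatant underwent TMT labelling and LC-MS/MS, and vsn-normalised intensities were expressed as fold change against the detergent-processed vehicle in each replicate.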
# [1] = molecular target: T2, UniProt Q08170|A0A0D9SEM4
# T2 sequence (whole entry): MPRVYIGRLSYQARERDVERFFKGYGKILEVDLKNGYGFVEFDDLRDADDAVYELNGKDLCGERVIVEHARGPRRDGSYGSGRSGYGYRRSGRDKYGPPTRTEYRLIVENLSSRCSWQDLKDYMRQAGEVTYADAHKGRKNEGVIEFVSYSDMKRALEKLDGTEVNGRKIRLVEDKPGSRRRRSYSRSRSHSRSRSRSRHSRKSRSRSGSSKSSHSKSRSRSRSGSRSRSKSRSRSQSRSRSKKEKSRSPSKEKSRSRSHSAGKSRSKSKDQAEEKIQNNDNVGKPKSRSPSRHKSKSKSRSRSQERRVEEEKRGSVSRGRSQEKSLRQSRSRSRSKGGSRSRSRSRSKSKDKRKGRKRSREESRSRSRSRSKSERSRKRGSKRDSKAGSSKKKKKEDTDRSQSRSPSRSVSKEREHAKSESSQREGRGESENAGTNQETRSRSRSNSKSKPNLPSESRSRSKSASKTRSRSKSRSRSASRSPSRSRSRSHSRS
# In short: as §1
# [2] = molecular target: T3, UniProt Q4ADV7|Q4ADV7-3|Q4ADV7-2
# T3 sequence (whole entry): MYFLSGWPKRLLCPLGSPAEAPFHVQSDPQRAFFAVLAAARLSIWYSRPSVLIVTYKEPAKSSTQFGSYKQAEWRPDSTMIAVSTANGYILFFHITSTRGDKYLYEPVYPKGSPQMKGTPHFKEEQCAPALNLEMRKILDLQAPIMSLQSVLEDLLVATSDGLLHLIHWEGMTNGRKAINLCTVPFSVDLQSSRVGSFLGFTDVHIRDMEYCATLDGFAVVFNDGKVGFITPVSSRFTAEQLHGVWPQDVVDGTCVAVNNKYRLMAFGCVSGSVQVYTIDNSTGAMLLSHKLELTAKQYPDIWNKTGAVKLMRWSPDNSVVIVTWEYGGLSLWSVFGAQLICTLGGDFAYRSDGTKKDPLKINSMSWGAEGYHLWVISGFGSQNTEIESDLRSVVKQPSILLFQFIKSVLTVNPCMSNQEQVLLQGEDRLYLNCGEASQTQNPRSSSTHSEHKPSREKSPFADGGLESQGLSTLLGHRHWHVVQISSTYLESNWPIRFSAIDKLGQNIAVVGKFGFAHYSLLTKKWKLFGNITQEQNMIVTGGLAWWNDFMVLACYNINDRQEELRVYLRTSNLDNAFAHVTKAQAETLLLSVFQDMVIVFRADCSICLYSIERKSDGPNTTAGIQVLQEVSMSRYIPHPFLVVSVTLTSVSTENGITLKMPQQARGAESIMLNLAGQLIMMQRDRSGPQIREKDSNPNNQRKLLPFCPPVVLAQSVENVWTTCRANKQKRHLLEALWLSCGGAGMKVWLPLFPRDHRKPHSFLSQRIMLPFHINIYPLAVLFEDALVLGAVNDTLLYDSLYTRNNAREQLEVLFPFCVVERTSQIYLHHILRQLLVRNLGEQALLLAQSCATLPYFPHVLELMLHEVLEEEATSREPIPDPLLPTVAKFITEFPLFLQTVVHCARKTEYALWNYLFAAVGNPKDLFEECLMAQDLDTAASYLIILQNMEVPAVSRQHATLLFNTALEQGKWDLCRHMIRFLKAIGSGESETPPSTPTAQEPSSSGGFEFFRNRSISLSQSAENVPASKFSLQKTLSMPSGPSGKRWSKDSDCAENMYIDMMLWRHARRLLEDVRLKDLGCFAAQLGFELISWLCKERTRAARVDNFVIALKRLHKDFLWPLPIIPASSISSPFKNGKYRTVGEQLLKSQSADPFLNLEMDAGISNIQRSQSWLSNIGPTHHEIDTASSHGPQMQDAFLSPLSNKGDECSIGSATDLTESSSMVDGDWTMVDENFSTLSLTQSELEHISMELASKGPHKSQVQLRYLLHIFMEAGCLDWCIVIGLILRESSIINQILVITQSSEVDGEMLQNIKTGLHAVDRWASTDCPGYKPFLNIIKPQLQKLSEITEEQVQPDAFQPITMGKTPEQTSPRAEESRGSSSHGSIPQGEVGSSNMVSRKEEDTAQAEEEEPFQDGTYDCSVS
# In short: as §1
# UniProt Q68CQ4 = molecular target: T4, UniProt Q68CQ4
# T4 sequence (whole entry): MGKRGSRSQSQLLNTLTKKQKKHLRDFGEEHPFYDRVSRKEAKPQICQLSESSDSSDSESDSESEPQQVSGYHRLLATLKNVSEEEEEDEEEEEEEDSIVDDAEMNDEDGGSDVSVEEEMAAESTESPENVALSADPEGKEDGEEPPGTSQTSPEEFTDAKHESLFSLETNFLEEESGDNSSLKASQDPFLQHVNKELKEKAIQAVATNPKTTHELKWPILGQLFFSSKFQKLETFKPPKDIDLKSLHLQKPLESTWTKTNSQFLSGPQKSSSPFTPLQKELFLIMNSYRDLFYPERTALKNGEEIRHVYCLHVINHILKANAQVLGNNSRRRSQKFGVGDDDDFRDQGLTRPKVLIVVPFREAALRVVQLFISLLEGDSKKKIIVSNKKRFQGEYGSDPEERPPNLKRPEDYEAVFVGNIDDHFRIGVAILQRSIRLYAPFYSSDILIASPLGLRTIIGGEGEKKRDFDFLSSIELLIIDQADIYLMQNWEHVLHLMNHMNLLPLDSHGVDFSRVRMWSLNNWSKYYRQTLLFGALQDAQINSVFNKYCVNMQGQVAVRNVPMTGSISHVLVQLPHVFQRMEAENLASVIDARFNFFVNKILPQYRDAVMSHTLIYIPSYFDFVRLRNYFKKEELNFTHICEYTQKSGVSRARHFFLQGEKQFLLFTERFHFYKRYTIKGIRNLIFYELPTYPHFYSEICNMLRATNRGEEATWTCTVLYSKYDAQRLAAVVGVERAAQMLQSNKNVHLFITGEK
# In short: as §1
# [3] = molecular target: T5, UniProt Q6ULP2|Q6ULP2-2|Q6ULP2-4|Q6ULP2-5|Q6ULP2-3
# T5 sequence (whole entry): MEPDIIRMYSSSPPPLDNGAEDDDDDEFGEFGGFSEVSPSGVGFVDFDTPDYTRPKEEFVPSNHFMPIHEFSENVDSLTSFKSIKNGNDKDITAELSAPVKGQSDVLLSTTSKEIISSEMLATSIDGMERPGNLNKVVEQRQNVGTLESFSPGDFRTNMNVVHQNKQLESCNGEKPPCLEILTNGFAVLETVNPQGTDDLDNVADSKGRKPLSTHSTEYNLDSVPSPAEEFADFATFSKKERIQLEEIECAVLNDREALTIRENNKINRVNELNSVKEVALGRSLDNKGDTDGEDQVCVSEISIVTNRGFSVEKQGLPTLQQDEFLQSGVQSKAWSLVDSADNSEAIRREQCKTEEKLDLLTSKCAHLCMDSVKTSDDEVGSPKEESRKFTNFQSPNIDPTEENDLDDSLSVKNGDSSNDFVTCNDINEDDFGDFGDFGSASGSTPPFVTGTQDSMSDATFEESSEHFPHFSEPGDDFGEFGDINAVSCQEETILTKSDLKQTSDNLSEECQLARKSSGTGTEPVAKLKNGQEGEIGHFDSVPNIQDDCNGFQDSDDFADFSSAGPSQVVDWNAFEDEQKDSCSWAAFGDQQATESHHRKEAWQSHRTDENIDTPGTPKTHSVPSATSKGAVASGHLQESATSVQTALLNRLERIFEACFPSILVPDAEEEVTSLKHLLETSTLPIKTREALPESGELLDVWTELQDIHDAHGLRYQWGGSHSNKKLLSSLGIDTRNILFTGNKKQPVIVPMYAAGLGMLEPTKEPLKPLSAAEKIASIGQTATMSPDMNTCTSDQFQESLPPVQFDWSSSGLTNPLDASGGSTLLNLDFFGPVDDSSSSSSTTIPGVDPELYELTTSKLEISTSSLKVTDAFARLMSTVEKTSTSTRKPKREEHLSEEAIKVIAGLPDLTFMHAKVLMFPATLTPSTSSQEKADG
# In short: as §1
smiles,measurement,setting,value
Nc1nc2c(ncn2[C@@H]2O[C@H](COP(=O)(O)OP(=O)(O)OP(=O)(O)O)[C@@H](O)[C@H]2O)c(=O)[nH]1 [guanosine triphosphate],NP40-soluble protein abundance,ARHGAP1; concentration: 0.1mM,0.963 ± 0.015
same,NP40-soluble protein abundance,ARHGAP1; concentration: 0.5mM,0.961 ± 0.012
same,NP40-soluble protein abundance,ARHGAP1; concentration: 1mM,0.952 ± 0.011
same,NP40-soluble protein abundance,ARHGAP1; concentration: 2mM,0.93 ± 0.045
same,NP40-soluble protein abundance,ARHGAP1; concentration: 4mM,0.942 ± 0.042
same,NP40-soluble protein abundance,ARHGAP1; concentration: 6mM,0.911 ± 0.037
same,NP40-soluble protein abundance,ARHGAP1; concentration: 8mM,0.867 ± 0.06
same,NP40-soluble protein abundance,ARHGAP1; concentration: 10mM,0.908 ± 0.064
same,NP40-soluble protein abundance,[1]; concentration: 0.1mM,0.928 ± 0.042
same,NP40-soluble protein abundance,[1]; concentration: 0.5mM,1.23 ± 0.055
same,NP40-soluble protein abundance,[1]; concentration: 1mM,1.27 ± 0.028
same,NP40-soluble protein abundance,[1]; concentration: 2mM,1.15 ± 0.052
same,NP40-soluble protein abundance,[1]; concentration: 4mM,0.94 ± 0.034
same,NP40-soluble protein abundance,[1]; concentration: 6mM,1.09 ± 0.042
same,NP40-soluble protein abundance,[1]; concentration: 8mM,1.2 ± 0.053
same,NP40-soluble protein abundance,[1]; concentration: 10mM,1.08 ± 0.035
same,NP40-soluble protein abundance,[2]; concentration: 0.1mM,1.09 ± 0.11
same,NP40-soluble protein abundance,[2]; concentration: 0.5mM,1.13 ± 0.091
same,NP40-soluble protein abundance,[2]; concentration: 1mM,1.02 ± 0.04
same,NP40-soluble protein abundance,[2]; concentration: 2mM,1.07 ± 0.077
same,NP40-soluble protein abundance,[2]; concentration: 4mM,1.12 ± 0.18
same,NP40-soluble protein abundance,[2]; concentration: 6mM,0.946 ± 0.025
same,NP40-soluble protein abundance,[2]; concentration: 8mM,0.92397 ± 0.00016
same,NP40-soluble protein abundance,[2]; concentration: 10mM,0.963 ± 0.19
same,NP40-soluble protein abundance,UniProt Q68CQ4; concentration: 0.1mM,1.02 ± 0.068
same,NP40-soluble protein abundance,UniProt Q68CQ4; concentration: 0.5mM,1.02 ± 0.051
same,NP40-soluble protein abundance,UniProt Q68CQ4; concentration: 1mM,1.01 ± 0.048
same,NP40-soluble protein abundance,UniProt Q68CQ4; concentration: 2mM,0.992 ± 0.04
same,NP40-soluble protein abundance,UniProt Q68CQ4; concentration: 4mM,0.999 ± 0.026
same,NP40-soluble protein abundance,UniProt Q68CQ4; concentration: 6mM,0.994 ± 0.042
same,NP40-soluble protein abundance,UniProt Q68CQ4; concentration: 8mM,1.02 ± 0.046
same,NP40-soluble protein abundance,UniProt Q68CQ4; concentration: 10mM,1.03 ± 0.048
same,NP40-soluble protein abundance,[3]; concentration: 0.1mM,1.01 ± 0.098
same,NP40-soluble protein abundance,[3]; concentration: 0.5mM,1.02 ± 0.066
same,NP40-soluble protein abundance,[3]; concentration: 1mM,0.979 ± 0.064
same,NP40-soluble protein abundance,[3]; concentration: 2mM,1 ± 0.044
same,NP40-soluble protein abundance,[3]; concentration: 4mM,1.06 ± 0.041
same,NP40-soluble protein abundance,[3]; concentration: 6mM,1 ± 0.023
same,NP40-soluble protein abundance,[3]; concentration: 8mM,1.03 ± 0.033
same,NP40-soluble protein abundance,[3]; concentration: 10mM,1.02 ± 0.042
